A number with no mark means an inactive call.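 How the source made its calls: active = AUC reduced over 20% with Padj below 0.05 in at least 2 of 3 replicates; inactive = otherwise.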
Tests used:
Assay in all cases: growth AUC relative to DMSO control (median of replicates) (fraction); higher = more growth (less inhibition), active = hit call of the paper
Conditions in all cases: 20 µM; 24 h
[1] = tested on: Akkermansia muciniphila
In short: (§1)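 Gut bacteria were grown singly in mGAM at 37 °C without oxygen, from OD600 0.05, alongside 20 µM compound in 1% DMSO, and OD600 was read each hour for 24 h. Area under the growth curve was normalised to the median of solvent-only wells per plate, or to row and column medians on the industrial chemical plate. The minimum OD was set to 0 beforehand, and the reported value is the median of three biological replicates grown on separate days.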

[2] = tested on: Bacteroides caccae
In short: as §1

[3] = tested on: Bacteroides clarus
In short: as §1

[4] = tested on: Bacteroides dorei
In short: as §1

[5] = tested on: Bacteroides stercoris
In short: as §1

[6] = tested on: Bacteroides thetaiotaomicron
In short: as §1

[7] = tested on: Bacteroides uniformis
In short: as §1

[8] = tested on: Bifidobacterium longum subsp. longum
In short: as §1

[9] = tested on: Clostridium difficile
In short: as §1

[10] = tested on: Collinsella aerofaciens
In short: as §1

SMILES | growth AUC [1] | growth AUC [2] | growth AUC [3] | growth AUC [4] | growth AUC [5] | growth AUC [6] | growth AUC [7] | growth AUC [8] | growth AUC [9] | growth AUC [10]
CNC(=O)Oc1cc(C)c(N(C)C)c(C)c1 | 1.02 | 1.03 | 0.971 | 1.04 | 0.852 | 0.995 | 1 | 0.991 | 1.1 | 0.995
O=C(O)c1c(Cl)ccc2cc(Cl)cnc12 | 0.898 | 1 | 0.983 | 0.992 | 0.987 | 1.02 | 1 | 0.961 | 0.959 | 0.947
CCOP(=O)(N=C1SCC(C)S1)OCC (stereo not given) | 0.979 | 0.995 | 0.966 | 1.03 | 0.983 | 1.01 | 1.03 | 1.03 | 0.977 | 1
COc1nc(NC(C)C)nc(NC(C)C)n1 | 1.01 | 1.04 | 0.993 | 0.994 | 0.979 | 1.02 | 1.02 | 1.02 | 0.98 | 0.995
CCOc1cc(Oc2ccc(C(F)(F)F)cc2Cl)ccc1[N+](=O)[O-] | 1.08 | 0.966 | 1.01 | 0.917 | 0.905 | 1.01 | 0.992 | 1.03 | 0.993 | 0.881
COC(=O)/C(C)=C/OP(=S)(OC)OC | 0.968 | 0.992 | 0.963 | 0.985 | 1.02 | 0.978 | 0.96 | 1.02 | 0.984 | 1.03
COc1cc(C)c(C(=O)c2c(OC)ccc(Br)c2C)c(OC)c1OC | 1.05 | 1 | 0.959 | 0.992 | 0.958 | 0.951 | 0.91 | 0.885 | 1.03 | 0.956
CN(C)C(=O)Nc1cccc(C(F)(F)F)c1 | 0.966 | 0.97 | 0.983 | 0.991 | 0.911 | 0.967 | 1.02 | 0.961 | 1.02 | 0.997
CC1(C)C(C(=O)OC(C#N)c2cccc(Oc3ccccc3)c2)C1(C)C (stereo not given) | 0.879 | 0.995 | 0.991 | 0.996 | 0.946 | 0.986 | 1.01 | 0.951 | 1.01 | 0.995
COC(=O)C(C)N(C(=O)Cc1ccccc1)c1c(C)cccc1C (stereo not given) | 0.959 | 0.985 | 0.957 | 0.99 | 0.954 | 0.956 | 0.878 | 1.02 | 0.977 | 1.02
Clc1ccc(Cl)cc1 | 1.01 | 0.991 | 0.989 | 0.899 | 1.08 | 1.01 | 1.01 | 1.07 | 0.987 | 0.972
CC1(C)CCC(Cc2ccc(Cl)cc2)C1(O)Cn1cncn1 (stereo not given) | 1.01 | 0.874 | 0.925 | 0.98 | 1.35 | 0.93 | 0.937 | 1.03 | 0.973 | 0.95
N#CCNC(=O)c1cnccc1C(F)(F)F | 0.888 | 1.01 | 0.959 | 1 | 0.966 | 0.988 | 0.99 | 0.961 | 0.99 | 1.01
C[C@@H](Oc1ccc(Cl)cc1Cl)C(=O)O | 1.14 | 0.98 | 1 | 0.925 | 1.26 | 1 | 0.965 | 0.982 | 0.949 | 0.977
CCCCOC(=O)[C@@H](C)Oc1ccc(Oc2ccc(C#N)cc2F)cc1 | 1.1 | 0.973 | 1 | 0.969 | 0.973 | 0.954 | 0.975 | 0.984 | 0.981 | 0.984
COP(=S)(OC)Oc1ccc(S(N)(=O)=O)cc1 | 1.02 | 1.03 | 0.995 | 1 | 0.984 | 0.984 | 1.02 | 0.969 | 0.992 | 0.984
ClC1=C(Cl)[C@]2(Cl)C3CC=CC3[C@@]1(Cl)C2(Cl)Cl (stereo not given in full) | 0.898 | 1.03 | 0.999 | 0.992 | 0.973 | 0.981 | 0.971 | 0.994 | 0.997 | 0.965
CC[C@H](C)[C@H]1O[C@]2(C=C[C@@H]1C)C[C@@H]1C[C@@H](C/C=C(\C)[C@@H](O[C@H]3C[C@H](OC)[C@@H](O[C@H]4C[C@H](OC)[C@@H](NC)[C@H](C)O4)[C@H](C)O3)[C@@H](C)/C=C/C=C3\CO[C@@H]4[C@H](O)C(C)=C[C@@H](C(=O)O1)[C@]34O)O2.O=C(O)c1ccccc1 | 1.08 | 0.0357 (active) | 0.264 (active) | 0.0271 (active) | 0.00403 (active) | 0.812 | 0.322 (active) | 0.167 (active) | 0.781 | 0.553 (active)
CCSCc1ccccc1OC(=O)NC | 0.874 | 1.01 | 0.972 | 0.995 | 0.992 | 0.967 | 0.973 | 0.967 | 0.972 | 1
CNC(=O)O/N=C(\C)SC | 0.938 | 0.99 | 0.981 | 1.03 | 1.06 | 0.988 | 0.988 | 0.91 | 0.999 | 1.03
Nc1nc(N)nc(NC2CC2)n1 | 0.99 | 0.989 | 1.02 | 1.01 | 1.04 | 1 | 0.991 | 1.01 | 1.02 | 0.999
Cc1c(N)cccc1N | 0.946 | 0.969 | 1.04 | 1 | 1.18 | 0.992 | 1 | 1 | 1 | 1.04
CCOC(=O)CC(SP(=O)(OC)OC)C(=O)OCC (stereo not given) | 1.24 | 0.989 | 0.992 | 0.919 | 0.976 | 1.01 | 0.972 | 0.996 | 0.952 | 0.973
Clc1ccc(C2(Cn3cncn3)CC(Br)CO2)c(Cl)c1 (stereo not given) | 1.07 | 0.973 | 0.982 | 0.955 | 0.921 | 0.961 | 0.944 | 0.896 | 0.978 | 0.951
CCCOC(=O)c1ccccc1C(=O)OCCC | 1.16 | 1.04 | 1.03 | 0.983 | 1.18 | 0.992 | 0.989 | 1.05 | 0.999 | 1.01
CCC(C)(NC(=O)c1cc(Cl)c(C)c(Cl)c1)C(=O)CCl (stereo not given) | 0.877 | 0.949 | 0.895 | 0.967 | 0.86 | 0.908 | 0.861 | 0.953 | 0.496 (active) | 1
C1=Cc2cccc3cccc1c23 | 1.01 | 1.02 | 0.996 | 1.02 | 1.03 | 1.01 | 1 | 0.946 | 1 | 0.995
C1CCC(NC2CCCCC2)CC1.O=NO | 0.874 | 0.983 | 0.991 | 0.991 | 0.831 | 0.984 | 0.943 | 0.967 | 1.01 | 1.08
O=C1C2CC=CCC2C(=O)N1SC(Cl)(Cl)Cl (stereo not given) | 0.981 | 1.03 | 1.01 | 1.03 | 1.08 | 1.01 | 1.02 | 0.981 | 1.04 | 1.02

Reference: the supplement of paper PMC12669032
